Among all 2,400 compounds or so, about 220 (9.2%) were called active. The sample holds actives, similar compounds and a random draw of the others, so the mix is not that of the screen. Unmarked numbers belong to inactive results.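 How the source made its calls: active means signal change above the mean of dofetilide-free buffer controls plus 3 SD, so a positive margin; inactive means the rest.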

The assay in a line: nonspecific flux effects in parental CHO-K1, confirmation, counter-screen for hERG block protection project, cell-based, CHO-K1 parental line, FluxOR thallium flux (AID 1839).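 Further: compounds applied alone with no dofetilide to cells lacking hERG.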 Conditions: CHO-K1 parental cells, FluxOR thallium flux fluorescence; at 10 µM.
Consider `COc1ccc(-c2oc3ccccc3c(=O)c2OC(C)=O)cc1`, for which the signal change vs control minus 3*SD hit threshold (margin above threshold, higher = more increase) was -22.3%.

For the molecule `O=C(NC(=S)Nc1cccc(C(F)(F)F)c1)c1csnn1`, the signal change vs control minus 3*SD hit threshold (margin above threshold, higher = more increase) was 52.4% (active). Next, `CC(C)CSC1=NSC2=NC(=O)/C(=C\c3ccccc3)C(=N)N12`: -21.5%; `COC(=O)n1c(=S)oc2cc(Cl)ccc21`: -22.1%; `Oc1c(N=NC(=S)Nc2ccccc2F)c2ccccc2n1Cc1ccccc1`: -17.5%. The value for `COCCn1c(=S)[nH]c2sc3c(c2c1=O)CCC(C)C3` (centres undefined) was 18.3% (active); that for `CCCCNC(=O)N1CCCC(C(=O)c2cc(C)c(OC)c(C)c2)C1` (centres undefined) was -38%. For `CCc1ccc(/C=C/C(=O)c2cc(Br)ccc(=O)c2O)cc1`, the signal change vs control minus 3*SD hit threshold (margin above threshold, higher = more increase) is -23.5%. For the molecule `O=C(CCN1C(=O)/C(=C\C=C\c2ccccc2)SC1=S)Nc1cccc(C(=O)O)c1`, the signal change vs control minus 3*SD hit threshold (margin above threshold, higher = more increase) is -27.2%. Next, `Cc1ccccc1NC1=C/C(=N\S(=O)(=O)c2ccc(C(=O)O)cc2)c2ccccc2C1=O`: -22%; `COc1ccc(/C=N/NC(=O)c2ccncc2)cc1CN1CCCc2ccccc21`: -40.9%; `O=c1ccc(N=Nc2ccccc2)ccc1O`: 27.6% (active). The value for `Cc1ccccc1C(=O)NNC(=O)c1cccc([N+](=O)[O-])c1` was -30%; that for `CCOC(=O)Cc1csc(NC(=S)NC(=O)c2ccc(Cl)cc2)n1` was -26.4%. Next, `CSc1cccc(NC(=O)CN2C(=O)c3ccccc3S2(=O)=O)c1`: -50.6%; `Cc1ccc(C)c2sc(NC(=O)c3nc4ccccc4s3)nc12`: -20.2%; `COCCNC(=O)C1CCN(S(=O)(=O)N2CCC3(CC2)OCCO3)CC1`: -40.3%.

`COc1ccccc1NC(=O)C(=O)NNC(=O)COc1ccc2ccccc2c1`: the signal change vs control minus 3*SD hit threshold (margin above threshold, higher = more increase) was 59.2% (active). For `Cc1cc2[nH]c(=O)c(=O)[nH]c2cc1S(=O)(=O)N1CCN(c2cccc(C)c2C)CC1`, the signal change vs control minus 3*SD hit threshold (margin above threshold, higher = more increase) was -25%. The value for `Cc1ccc(-n2c(=S)[nH]c3sc4c(c3c2=O)CCC4)cc1` was -20.7%. Next, `Cc1cc(-c2csc3nc[nH]c(=S)c23)cc(C)c1C`: -3.4%; `O=c1cc(-c2ccccc2)nc2c(-c3ccccc3)c(C(F)(F)F)[nH]n12`: 8.1% (active). The value for `CC(=O)Nc1ccccc1C(=O)C(=O)Nc1ccccc1` was -32.8%; that for `CC(C)(C)NC(=O)CN(C(=O)CS(=O)CC(=O)Nc1ccc(F)cc1)c1cccc(F)c1` (centres undefined) was -27.9%; that for `CC(C)(C)c1ccc(C(=O)NC(=S)Nc2nc3c(s2)CCCC3)cc1` was -9.2%. Consider `O=c1cc(-c2c(F)c(F)c(F)c(F)c2F)oc2ccccc12`, for which the signal change vs control minus 3*SD hit threshold (margin above threshold, higher = more increase) was -13.6%. The value for `Fc1cccc2sc(Nc3nnc(-c4ccco4)o3)nc12` was -13.8%. With `CN(C)c1ccc(C(CNS(=O)(=O)c2ccc([N+](=O)[O-])cc2)N2CCCC2)cc1` (centres undefined), the signal change vs control minus 3*SD hit threshold (margin above threshold, higher = more increase) is -29%. The value for `Cc1ccc2nc(NC(=S)NC(=O)c3ccco3)sc2c1` was 13.7% (active); that for `CCc1cc2cc(C)cc(C)c2[nH]c1=S` was -11.2%; that for `COc1ccc2nc(-n3c(O)c(C4=c5ccccc5=NC4=O)[nH]c3=S)sc2c1` was -25.1%. The value for `CC1CN(S(=O)(=O)c2ccc(-c3nc4ccccc4s3)cc2)CC(C)O1` (centres undefined) was -8.4%; that for `Cc1csc2ncc(C(=O)N3c4ccccc4CC3C)c(=O)n12` (centres undefined) was -16.4%. The value for `CSc1nc2c(c(=O)[nH]1)C(c1ccc(Br)cc1)CC(=O)N2` (centres undefined) was -22.1%; that for `CCCn1c(SCC(N)=O)nc2c(c1=O)C1(CCCC1)Cc1ccccc1-2` was -7.7%; that for `CCOC(=O)C1CCN(C(=O)COC(=O)c2nn(C)c(=O)c3ccccc23)CC1` was -33.9%. For `O=C(NCC1CCCO1)c1ccc2c(=O)n(Cc3ccco3)c(SCC(=O)N3CCCC3)nc2c1` (centres undefined), the signal change vs control minus 3*SD hit threshold (margin above threshold, higher = more increase) was -14.7%. For the molecule `COCC(=O)NC1CC2CCC(C1)N2C(=S)Nc1ccccc1C(=O)OC` (centres undefined), the signal change vs control minus 3*SD hit threshold (margin above threshold, higher = more increase) is -14.6%. Next, `CCOc1ccc2[nH]c(=O)c(CN(Cc3ccc(C)cc3)C(=O)N3CCCC3)cc2c1`: -28%; `COc1cccc(OCC(=O)NNC(=O)C(=O)Nc2ccc(OC)cc2OC)c1`: -21.1%. The value for `COC(=O)CC1C(=O)NCCN1C(=S)NC(=O)c1sc2ccccc2c1Cl` (centres undefined) was -17.8%. The value for `Cc1[nH]n(-c2ccc(F)cc2)c(=O)c1/C=N/c1sc2c(c1C#N)CCCC2` was -1.9%; that for `COc1cccc(C(=O)NNC(=O)C(=O)Nc2ccc(C)cc2)c1` was 28.8% (active); that for `CCC(Cc1ccccc1)n1c(=S)[nH]c2ccccc2c1=O` (centres undefined) was -32.2%. On to `CCOc1ccc2nc(/N=C/c3c(C)[nH]n(-c4ccccc4)c3=O)sc2c1`, for which the signal change vs control minus 3*SD hit threshold (margin above threshold, higher = more increase) is 53.3% (active). Regarding `CCc1ccc(C(=O)CSc2nc3ccccc3c(=O)[nH]2)cc1`, the signal change vs control minus 3*SD hit threshold (margin above threshold, higher = more increase) is -26.7%.

As for `Cc1cccc(NC(=S)N/N=C2\CC(C)(C)Oc3ccc(O)cc32)c1`, the signal change vs control minus 3*SD hit threshold (margin above threshold, higher = more increase) is -19.7%. On to `Fc1cccc2sc(Nc3nnc(-c4ccccc4)o3)nc12`, for which the signal change vs control minus 3*SD hit threshold (margin above threshold, higher = more increase) is 39.2% (active). Next, `O=C1c2ccccc2NC(c2ccc(Br)s2)N1O` (centres undefined): 15.6% (active).
